The values that follow come from the supplement of paper PMC10646978.

± gives the standard deviation.

Common to all, as to details: modulator concentration 10 µM
For experiment [1], the system named is RAW-Dual (murine macrophage reporter line). Description: NF-kB reporter (SEAP) activity fold change vs agonist alone; higher = enhanced NF-kB activity. Summed up: (§1)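 RAW-Dual murine macrophage reporter cells were plated at 50 000 per well in 384-well plates, pin-transferred compound to 10 μM final, and pre-incubated for 1 hour at 37 °C before a PRR agonist was added and the cells incubated overnight. NF-κB activity was read from supernatant SEAP with QUANTI-Blue at 620 nm absorbance, and IRF activity from Lucia luciferase with QUANTI-Luc by luminescence. Each signal was expressed as fold change by dividing by the mean agonist-only control on the same plate. Two replicate plates were averaged, with errors obtained by propagation.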

Experiment [2] shares this test system. Description: IRF reporter (Lucia luciferase) activity fold change vs agonist alone; higher = enhanced IRF activity. The method, boiled down: as §1
Experiment [3] shares this test system. Briefly: viability score (confluency relative to resting cells, overnight) (fraction); higher = more viable, active = viable (0.7 or more). Summed up: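 RAW-Dual macrophages in 384-well plates were treated overnight with compound at 10 μM final. IncuCyte imaging recorded confluency, and IncuCyte software built two confluency masks across every imaged well. The viability score expresses confluency relative to resting cells and was judged against a cutoff, which a compound met only if both masks exceeded 70% of resting cells.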

[4] abbreviates: agonist: CpG ODN 1826 0.5 ug/mL.

With `Cc1cn(C2C=CC(CO)O2)c(=O)[nH]c1=O` (stereo not drawn), the results for the NF-kB reporter in experiment [1] (setting [4]), in experiment [1] (agonist: LPS 0.1 ug/mL) and in experiment [1] (agonist: MPLA […]) were 1.02 ± 0.15, 0.902 ± 0.27 and 0.981 ± 0.06, respectively. The values for the IRF reporter in experiment [2] (agonist: 3'3'-cGAMP 10 ug/mL), in experiment [2] (agonist: LPS 0.1 ug/mL) and in experiment [2] (agonist: MPLA […]) were 0.886 ± 0.041, 1.04 ± 0.27 and 1.04 ± 0.2, respectively. The viability score in experiment [3] is 0.984 (active).
Turning to `O=c1c(-n2ccnn2)c[nH]n1-c1cc(N2CCOCC2)ncn1`, the NF-kB reporter was determined as 0.74 ± 0.2 in experiment [1] (setting [4]), 0.846 ± 0.046 in experiment [1] (agonist: LPS 0.1 ug/mL) and 0.853 ± 0.054 in experiment [1] (agonist: MPLA […]). In addition, the IRF reporter in experiment [2] (agonist: 3'3'-cGAMP 10 ug/mL) was determined as 0.878 ± 0.04; in experiment [2] (agonist: LPS 0.1 ug/mL) it was 1.09 ± 0.26; in experiment [2] (agonist: MPLA […]) it was 1.09 ± 0.15. Also, in experiment [3], the viability score was 1 (active).
For `CNc1ccc([N+](=O)[O-])cc1-n1cnc(-c2ccc([N+](=O)[O-])cc2)c1`, the NF-kB reporter in experiment [1] (setting [4]) was determined as 0.853 ± 0.068; in experiment [1] (agonist: LPS 0.1 ug/mL), 0.807 ± 0.038; in experiment [1] (agonist: MPLA […]), 1.37 ± 0.12. The IRF reporter in experiment [2] (agonist: 3'3'-cGAMP 10 ug/mL) was determined as 1.02 ± 0.046; in experiment [2] (agonist: LPS 0.1 ug/mL), 1.41 ± 0.082; in experiment [2] (agonist: MPLA […]), 1.58 ± 0.15. The viability score in experiment [3] was 1.02 (active).
Turning to `CCN1CC(CCN2CCOCC2)C(c2ccccc2)(c2ccccc2)C1=O.Cl.O` (stereo not drawn), the NF-kB reporter in experiment [1] (setting [4]) was determined as 1 ± 0.15; in experiment [1] (agonist: LPS 0.1 ug/mL) it was 1.19 ± 0.24; in experiment [1] (agonist: MPLA […]) it was 1.79 ± 0.72. For the same compound, the IRF reporter in experiment [2] (agonist: 3'3'-cGAMP 10 ug/mL) amounted to 0.919 ± 0.028; in experiment [2] (agonist: LPS 0.1 ug/mL), 1.37 ± 0.43; in experiment [2] (agonist: MPLA […]), 1.03 ± 0.083. Besides, in experiment [3], the viability score is 1 (active).
Take `CN(C)CCCN(C(=O)Cc1ccc(F)cc1)c1nc2ccc(Cl)cc2s1.Cl`: the NF-kB reporter in experiment [1] (setting [4]) turned out to be 0.447 ± 0.029; in experiment [1] (agonist: LPS 0.1 ug/mL), 0.503 ± 0.079; in experiment [1] (agonist: MPLA […]), 1.08 ± 0.1. Further, the IRF reporter in experiment [2] (agonist: 3'3'-cGAMP 10 ug/mL) was 0.799 ± 0.035; in experiment [2] (agonist: LPS 0.1 ug/mL), 0.714 ± 0.066; in experiment [2] (agonist: MPLA […]), 2.19 ± 0.47. Further, the viability score in experiment [3] is 0.0615 (inactive).
As to `O=C(NCC1CCCO1)c1[nH]nnc1-c1ccc(F)cc1` (stereo not drawn), the figures for the NF-kB reporter in experiment [1] (setting [4]), in experiment [1] (agonist: LPS 0.1 ug/mL) and in experiment [1] (agonist: MPLA […]) were 1.15 ± 0.16, 0.996 ± 0.075 and 1.01 ± 0.05, respectively. Further, the IRF reporter in experiment [2] (agonist: 3'3'-cGAMP 10 ug/mL) was 0.999 ± 0.038; in experiment [2] (agonist: LPS 0.1 ug/mL), 1.03 ± 0.048; in experiment [2] (agonist: MPLA […]) it was 1.1 ± 0.12. Also, the viability score in experiment [3] was 1 (active).
With `Ic1cccc(Cn2nnc(-c3ccccc3)n2)c1`, the NF-kB reporter in experiment [1] (setting [4]) worked out at 0.76 ± 0.06; in experiment [1] (agonist: LPS 0.1 ug/mL) it was 0.98 ± 0.048; in experiment [1] (agonist: MPLA […]), 1.38 ± 0.15. The IRF reporter turned out to be 0.872 ± 0.04 in experiment [2] (agonist: 3'3'-cGAMP 10 ug/mL), 1.28 ± 0.12 in experiment [2] (agonist: LPS 0.1 ug/mL) and 1.51 ± 0.18 in experiment [2] (agonist: MPLA […]). Moreover, the viability score in experiment [3] is 1.01 (active).
As for `Cc1ccn2c(-c3csc(NCc4ccccc4)n3)c(C)nc2c1`, the NF-kB reporter in experiment [1] (setting [4]) was found to be 0.787 ± 0.061; in experiment [1] (agonist: LPS 0.1 ug/mL) it was 1.03 ± 0.048; in experiment [1] (agonist: MPLA […]) it was 1.19 ± 0.15. Also, the values for the IRF reporter in experiment [2] (agonist: 3'3'-cGAMP 10 ug/mL), in experiment [2] (agonist: LPS 0.1 ug/mL) and in experiment [2] (agonist: MPLA […]) were 0.442 ± 0.05, 1.38 ± 0.082 and 1.46 ± 0.12, respectively. In addition, the viability score in experiment [3] is 1.01 (active).
Turning to `CC(O)(CNC(=O)CSc1ccc(F)cc1)c1ccc(-c2ccccc2)cc1` (stereo not drawn), the NF-kB reporter in experiment [1] (setting [4]) was determined as 1.02 ± 0.067; in experiment [1] (agonist: LPS 0.1 ug/mL), 0.973 ± 0.092; in experiment [1] (agonist: MPLA […]), 0.935 ± 0.038. For the same compound, the results for the IRF reporter in experiment [2] (agonist: 3'3'-cGAMP 10 ug/mL), in experiment [2] (agonist: LPS 0.1 ug/mL) and in experiment [2] (agonist: MPLA […]) were 0.685 ± 0.049, 1.11 ± 0.072 and 0.921 ± 0.1, respectively. The viability score in experiment [3] was 0.992 (active).
As for `CCOc1ccc(Nc2nc(Nc3ccc(OCC)cc3)nc(N3CCOCC3)n2)cc1`, the NF-kB reporter in experiment [1] (setting [4]) was 0.35 ± 0.02; in experiment [1] (agonist: LPS 0.1 ug/mL), 1.76 ± 0.13; in experiment [1] (agonist: MPLA […]), 2.82 ± 0.16. The results for the IRF reporter in experiment [2] (agonist: 3'3'-cGAMP 10 ug/mL), in experiment [2] (agonist: LPS 0.1 ug/mL) and in experiment [2] (agonist: MPLA […]) were 1.14 ± 0.083, 4.42 ± 3 and 4.93 ± 2.5, respectively. Moreover, in experiment [3], the viability score is 0.762 (active).
Take `COc1ccc(CNc2nc(N3CCC[C@H]3CO)ncc2C(=O)NCc2ncccn2)cc1Cl`: the results for the NF-kB reporter in experiment [1] (setting [4]), in experiment [1] (agonist: LPS 0.1 ug/mL) and in experiment [1] (agonist: MPLA […]) were 0.245 ± 0.011, 0.629 ± 0.12 and 0.771 ± 0.043, respectively. The IRF reporter amounted to 1.51 ± 0.23 in experiment [2] (agonist: 3'3'-cGAMP 10 ug/mL), 1.39 ± 0.4 in experiment [2] (agonist: LPS 0.1 ug/mL) and 1.23 ± 0.36 in experiment [2] (agonist: MPLA […]). Besides, the viability score in experiment [3] is 1 (active).
As for `Clc1ccc(C=NN2CCN(C(c3ccccc3)c3ccccc3)CC2)cc1`, the NF-kB reporter in experiment [1] (setting [4]) was found to be 1.06 ± 0.087; in experiment [1] (agonist: LPS 0.1 ug/mL), 1.02 ± 0.087; in experiment [1] (agonist: MPLA […]), 0.928 ± 0.025. Further, the IRF reporter in experiment [2] (agonist: 3'3'-cGAMP 10 ug/mL) was determined as 1.02 ± 0.051; in experiment [2] (agonist: LPS 0.1 ug/mL), 1.05 ± 0.049; in experiment [2] (agonist: MPLA […]) it was 0.962 ± 0.1. In experiment [3], the viability score is 0.996 (active).
With `O=c1c(O)c(-c2cc(O)c(O)c(O)c2)oc2cc(O)cc(O)c12`, the NF-kB reporter was determined as 1.51 ± 0.41 in experiment [1] (setting [4]), 0.772 ± 0.04 in experiment [1] (agonist: LPS 0.1 ug/mL) and 0.968 ± 0.064 in experiment [1] (agonist: MPLA […]). The IRF reporter in experiment [2] (agonist: 3'3'-cGAMP 10 ug/mL) amounted to 0.582 ± 0.035; in experiment [2] (agonist: LPS 0.1 ug/mL) it was 0.894 ± 0.23; in experiment [2] (agonist: MPLA […]), 1.01 ± 0.21. For the same compound, the viability score in experiment [3] was 0.908 (active).
With `N#CC(=Cc1cc(Cl)ccc1OCc1c(F)cccc1Cl)c1nn(CCO)c(N)c1C#N`, the NF-kB reporter in experiment [1] (setting [4]) stood at 1.37 ± 0.12; in experiment [1] (agonist: LPS 0.1 ug/mL), 1.19 ± 0.072; in experiment [1] (agonist: MPLA […]) it was 0.806 ± 0.063. Further, the IRF reporter in experiment [2] (agonist: 3'3'-cGAMP 10 ug/mL) was found to be 0.497 ± 0.03; in experiment [2] (agonist: LPS 0.1 ug/mL) it was 0.931 ± 0.11; in experiment [2] (agonist: MPLA […]), 0.787 ± 0.049. In addition, the viability score in experiment [3] is 0.164 (inactive).
